Experimental findings from PubChem BioAssay (NCI) are described below.

This is part of a sample that, as a whole, favours compounds with a hit. Of some 83,000 tested, about 20% had one in any assay.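 Method: cells in 96-well plates; compound added at one concentration; 48 h incubation; percent growth measured; values under 10 scored active.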 A number with no mark means an inactive call. The source made the active and inactive calls.

Some test systems named below: HCT-15 colon; HT29 colon; SNB-75 CNS; SNB-19 CNS; U251 CNS; PC-3 prostate; SK-MEL-5 melanoma; UACC-62 melanoma; LOX IMVI melanoma; SK-MEL-28 melanoma; SK-MEL-2 melanoma; EKVX NSCLC; SN12C renal; UO-31 renal; TK-10 renal; ACHN renal; A498 renal; CCRF-CEM leukemia; MOLT-4 leukemia; SR leukemia.
Holding throughout (test): NCI-60 one-dose screen, 48 h (100 = growth as untreated, 0 = no growth, -100 = all killed)
What all share (details): 10 µM unless noted

In the case of `Cc1nc2sc(C(=O)Nc3ccccc3)c(N)c2cc1C(C)O` (stereo not given), the growth was 27.8% with HCT-15 colon; 1.95% (active) with HT29 colon; 30.9% in the assay with SNB-75 CNS; 24.3% in the assay on SNB-19 CNS; 21.7% in the assay on U251 CNS; 21.5% with PC-3 prostate. Moreover, the growth in the assay with SK-MEL-5 melanoma is 26.5%; in the assay with UACC-62 melanoma, 29.5%; with LOX IMVI melanoma, 47.5%; with SK-MEL-28 melanoma, 55.8%; with SK-MEL-2 melanoma, 39.3%; with EKVX NSCLC, 76.1%. The growth in the assay on SN12C renal was 43.2%; in the assay on UO-31 renal, 61.6%; in the assay on TK-10 renal, 65.9%; in the assay with ACHN renal it was 54.2%; in the assay with A498 renal, 36.3%; in the assay on CCRF-CEM leukemia, 16.6%. Besides, the growth was 25.7% in the assay on MOLT-4 leukemia and 11.7% in the assay with SR leukemia.
Regarding `Cn1cc(-c2ccc3c(c2)ncn3-c2ccc(CC(=O)Nc3cc(C(C)(C)C)on3)cc2)cn1`, the growth with HCT-15 colon is 16.1%; with HT29 colon, 27.1%; in the assay with SNB-75 CNS, -20.6% (active); in the assay on SNB-19 CNS it was 58.5%; with U251 CNS, 31.3%; in the assay on PC-3 prostate, 43.5%. The growth in the assay with SK-MEL-5 melanoma is 48.2%; with UACC-62 melanoma, 35.4%; in the assay with LOX IMVI melanoma, 12.6%; with SK-MEL-28 melanoma it was 48.5%; in the assay on SK-MEL-2 melanoma it was 23.4%; with EKVX NSCLC, 20.5%. Besides, the growth in the assay on SN12C renal is 13.1%; in the assay on UO-31 renal it was 3.88% (active); in the assay on TK-10 renal, -8.53% (active); in the assay on ACHN renal, 6.24% (active); in the assay with A498 renal, -47.1% (active); in the assay with CCRF-CEM leukemia it was 57.7%. The figures for the growth with MOLT-4 leukemia and with SR leukemia were 27.4% and 18.8%, respectively.
Turning to `C=C1C(=O)O[C@H]2[C@H]1CC/C(COC(=O)CCC(=O)OC/C1=C/CC[C@@]3(C)O[C@H]3[C@H]3OC(=O)C(=C)[C@@H]3CC1)=C\CC[C@@]1(C)O[C@@H]21`, the growth in the assay with HCT-15 colon is 0.631% (active); with HT29 colon, 27.2%; with SNB-75 CNS, 76.5%; with SNB-19 CNS, 94.3%; with U251 CNS, 72.9%; in the assay on PC-3 prostate it was 60%. In addition, the growth in the assay with SK-MEL-5 melanoma was 61.4%; in the assay with UACC-62 melanoma, 13.2%; in the assay on LOX IMVI melanoma, 26.2%; in the assay on SK-MEL-28 melanoma, 4.61% (active); with SK-MEL-2 melanoma, 60.8%; with EKVX NSCLC it was 44.5%. In addition, the growth in the assay with SN12C renal is 5.32% (active); with UO-31 renal, 0.355% (active); in the assay with TK-10 renal, 25%; in the assay on ACHN renal, -21.8% (active); in the assay on A498 renal, 114%; in the assay with CCRF-CEM leukemia it was -8.57% (active). Besides, the results for the growth in the assay on MOLT-4 leukemia and in the assay with SR leukemia were 1.24% (active) and 0.484% (active), respectively.
As to `Cc1nc2sc(C(=O)Nc3cccc(Cl)c3C)c(N)c2cc1C(C)O` (stereo not given), the growth is 16.4% in the assay on HCT-15 colon; 1.68% (active) with HT29 colon; 13.9% in the assay on SNB-75 CNS; 22.4% in the assay on SNB-19 CNS; 17.7% with U251 CNS; 13.3% with PC-3 prostate. The growth was 9.62% (active) in the assay with SK-MEL-5 melanoma; 30.7% with UACC-62 melanoma; 29.9% with LOX IMVI melanoma; 62.1% in the assay on SK-MEL-28 melanoma; 24.2% in the assay on SK-MEL-2 melanoma; 54.5% in the assay with EKVX NSCLC. Also, the growth with SN12C renal is 33.5%; in the assay with UO-31 renal, 48.7%; in the assay with TK-10 renal, 46.3%; in the assay on ACHN renal, 35.7%; with A498 renal it was 8.96% (active); with CCRF-CEM leukemia it was 14.2%. For the same compound, the growth in the assay with MOLT-4 leukemia was 13%; with SR leukemia, 12%.
For the compound `CCCCCCCc1n(Cc2ccc3ccccc3c2)c2ccccc2[n+]1Cc1ccc2ccccc2c1`, the growth with HCT-15 colon is -80% (active); in the assay with HT29 colon, -84.3% (active); in the assay with SNB-75 CNS, -86.8% (active); in the assay on SNB-19 CNS, -77.9% (active); with U251 CNS, -79.8% (active); with PC-3 prostate it was -88.7% (active). Further, the growth with SK-MEL-5 melanoma was -92.8% (active); in the assay with UACC-62 melanoma it was -89.6% (active); in the assay with LOX IMVI melanoma it was -75.1% (active); in the assay with SK-MEL-28 melanoma, -85.4% (active); with SK-MEL-2 melanoma, -74.9% (active); in the assay on EKVX NSCLC, -73.5% (active). Further, the growth in the assay with SN12C renal is -79.8% (active); with UO-31 renal, -88.1% (active); in the assay with TK-10 renal, -87.3% (active); in the assay on ACHN renal, -87.4% (active); in the assay on A498 renal, -93.3% (active); with CCRF-CEM leukemia, -59.1% (active). Besides, the growth in the assay on MOLT-4 leukemia is -68% (active); in the assay with SR leukemia, -60.4% (active).
On to `NCCN1CCNCC1`, for which the growth was 100% with HCT-15 colon; 98.4% in the assay on HT29 colon; 92.2% in the assay with SNB-75 CNS; 95.9% in the assay with SNB-19 CNS; 102% in the assay with U251 CNS; 92% in the assay on PC-3 prostate. Moreover, the growth with SK-MEL-5 melanoma was 109%; in the assay on UACC-62 melanoma, 98.1%; in the assay with LOX IMVI melanoma, 101%; in the assay with SK-MEL-28 melanoma it was 109%; with SK-MEL-2 melanoma, 111%; in the assay with EKVX NSCLC, 114%. The growth with SN12C renal was 92%; in the assay with UO-31 renal, 90.7%; in the assay on TK-10 renal, 106%; with ACHN renal, 106%; in the assay with A498 renal it was 92.9%; in the assay on CCRF-CEM leukemia, 97%. For the same compound, the growth in the assay with MOLT-4 leukemia is 102%; in the assay on SR leukemia it was 99.7%.
`S=C(Nc1ccccc1)c1ccccn1`: the growth with HCT-15 colon was 96.8%; in the assay with HT29 colon, 86.4%; with SNB-75 CNS it was 97.3%; with SNB-19 CNS it was 97.5%; with U251 CNS, 95.2%; with PC-3 prostate, 92.2%. The growth with SK-MEL-5 melanoma is 102%; in the assay on UACC-62 melanoma, 90.3%; with LOX IMVI melanoma it was 85.9%; with SK-MEL-28 melanoma it was 104%; in the assay on SK-MEL-2 melanoma it was 103%; in the assay on EKVX NSCLC, 93.1%. The growth was 85.9% in the assay with SN12C renal; 57% in the assay on UO-31 renal; 109% with TK-10 renal; 93.5% in the assay with ACHN renal; 91.4% in the assay on A498 renal; 37.5% with CCRF-CEM leukemia. Also, the growth in the assay on MOLT-4 leukemia was 80%; in the assay with SR leukemia, 56.1%.
On to `CCOC(=O)c1c(-c2ccc(O)cc2)c(C#N)c2c(C#N)c(N)nn2c1N`, for which the growth is 76% in the assay with HCT-15 colon; 43% in the assay with HT29 colon; 65.7% with SNB-75 CNS; 74.8% in the assay on SNB-19 CNS; 63.3% in the assay with U251 CNS; 68.9% with PC-3 prostate. Moreover, the growth with SK-MEL-5 melanoma is 52.9%; in the assay with UACC-62 melanoma, 36.9%; in the assay on LOX IMVI melanoma it was 55.2%; in the assay with SK-MEL-28 melanoma, 68.6%; with SK-MEL-2 melanoma, 44.9%; in the assay with EKVX NSCLC it was 71.6%. Moreover, the growth is 81.7% with SN12C renal; 69.9% in the assay on UO-31 renal; 82.8% with TK-10 renal; 88% with ACHN renal; 34.9% in the assay with A498 renal; 35.7% in the assay with CCRF-CEM leukemia. Further, the growth in the assay on MOLT-4 leukemia is 23.7%; in the assay on SR leukemia, 22.3%.
